FLuc counter: counter-screen for miR-21 project: firefly luciferase inhibitors or activators; 360,000 compounds, 6.9% hits; Potency, µM (top dose mostly 57.5 µM), most hits filed as inhibitors; purified FLuc, Km substrates, luminescence inhibition; P08659; AID 588342; note: nearly all actives have a fitted effect of over 55% in size
Target sequence (P08659 whole entry, looked up): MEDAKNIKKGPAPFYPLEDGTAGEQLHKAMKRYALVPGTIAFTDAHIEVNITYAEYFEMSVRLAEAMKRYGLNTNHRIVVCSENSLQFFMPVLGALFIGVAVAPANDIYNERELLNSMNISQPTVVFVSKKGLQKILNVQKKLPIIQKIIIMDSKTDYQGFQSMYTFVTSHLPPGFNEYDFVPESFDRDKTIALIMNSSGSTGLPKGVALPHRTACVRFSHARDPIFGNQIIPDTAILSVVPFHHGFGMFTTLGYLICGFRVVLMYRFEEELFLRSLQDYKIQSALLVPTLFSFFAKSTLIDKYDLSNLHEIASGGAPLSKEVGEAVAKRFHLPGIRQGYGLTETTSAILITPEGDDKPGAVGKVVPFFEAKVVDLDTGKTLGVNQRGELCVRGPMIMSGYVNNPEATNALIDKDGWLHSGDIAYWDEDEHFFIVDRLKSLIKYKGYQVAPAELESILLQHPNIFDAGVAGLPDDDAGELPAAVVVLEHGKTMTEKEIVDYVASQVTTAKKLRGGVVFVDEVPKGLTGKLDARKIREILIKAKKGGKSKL
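Purified P. pyralis luciferase, 10 nM final, with Km-level 10 uM D-luciferin and 10 uM ATP in 50 mM Tris acetate pH 7.5, 10 mM Mg acetate, 0.01% Tween-20, 0.05% BSA; 6-point qHTS titration about 60 µM downward; luminescence read.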
Rab9 promoter act: Rab9 promoter activation. Huh7 Rab9 promoter-luciferase reporter, luminescence, 24 h. Potency, µM (titrated, usually from 9.22 µM), most hits filed as activators. 320,000 compounds, 2.8% hits; note: nearly all actives have a fitted effect of over 60% in size
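Measured in stably transfected Huh7 cells bearing a Rab9 promoter–luciferase construct: 24 h compound treatment at 37 °C, followed by luminescence detection.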
SMN2 splice enh: increases expression of the SMN2 splice variant; Potency, µM (titrated, usually from 46.1 µM), usual class: activators; HEK293 SMN2-luciferase splicing reporter, luminescence, 30-36 h; 210,000 compounds, 2.8% hits; note: nearly all actives have a fitted effect of over 55% in size
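HEK293 cells carry an SMN2 minigene-luciferase reporter in which exon 7 inclusion puts luciferase in frame. Cells were seeded at 2000 cells/well, attached for 10-12 hours, then exposed to compounds for 30-36 hours at 37C before ONE-Glo luminescence.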
NPC1 prom act: NPC1 promoter activation | Huh7 NPC1 promoter luciferase reporter, 24 h | Potency, µM (highest dose often 9.22 µM), actives largely listed as activators | 320,000 compounds, 2.4% hits; note: nearly all actives have a fitted effect of over 60% in size
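Luminescence from an NPC1 promoter-driven luciferase reporter in stably transfected Huh7 cells was measured after 24 h compound treatment at 37 °C, followed by 10 min ambient incubation with luciferase detection reagent.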
ELG1 genotoxic: genotoxicity induction in ELG1-luciferase HEK293T cells; HEK293T ELG1-luciferase reporter, luminescence, 16 h; Potency, µM (doses to about 46 µM), hits mostly activators; 330,000 compounds, 1.3% hits; note: nearly all actives have a fitted effect of over 60% in size
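16 hr compound incubation (37 °C, 5% CO2) of HEK293T cells carrying luciferase-tagged ELG1; luciferase then measured by ONE-Glo luminescence after 30 min at RT.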
Hits are given with their value. This is a sample that favours compounds with a hit; in the whole collection about 7.4% have one here. Calls come from the whole dose curve; as a rule, active = well fitted curve in the direction sought with a large enough effect; inconclusive = small, poorly fitted or top-dose-only effect, or another doubt; inactive = no such curve, though single readings can be large; an effect the other way counts as inactive or inconclusive.

How did NCCCC[C@H]1CNC(=O)C(=O)N1CCc1cccc(F)c1 do in these assays?
FLuc counter: inactive; Rab9 promoter act: inactive; NPC1 prom act: inactive; ELG1 genotoxic: inactive

Results for CC(C)Oc1ccc(/C=C/C(=O)NCC2COc3ccccc3O2)cc1 (configuration not stated) ?
FLuc counter: 15µM; Rab9 promoter act: inactive; NPC1 prom act: inactive; ELG1 genotoxic: inactive

Results for c1ccc(-c2noc(CC3CCCCC3)n2)nc1 ?
FLuc counter: 9.5µM; Rab9 promoter act: 1.1µM; NPC1 prom act: 3.5µM; ELG1 genotoxic: inconclusive

Results for Cc1c(C(=O)NCc2cccs2)oc2ccc(Br)cc12 ?
FLuc counter: 19µM; Rab9 promoter act: inactive; SMN2 splice enh: inactive; NPC1 prom act: inactive; ELG1 genotoxic: 18µM

How did O=[N+]([O-])c1ccc2nc(-c3ccc(OC(F)F)cc3)cn2c1 do in these assays?
FLuc counter: inconclusive; Rab9 promoter act: 1µM; NPC1 prom act: 1µM; ELG1 genotoxic: inconclusive

How did O=c1c2ccccc2nnn1CSc1nc2ccccc2[nH]1 do in these assays?
FLuc counter: 15.1µM; Rab9 promoter act: 2.82µM; SMN2 splice enh: 25.1µM; NPC1 prom act: 3.55µM; ELG1 genotoxic: inconclusive

How did Cc1nn(-c2cccc(Cl)c2)c(Cl)c1/C=N/NC(=O)c1cccs1 do in these assays?
FLuc counter: inactive; Rab9 promoter act: inactive; NPC1 prom act: inactive; ELG1 genotoxic: inconclusive

What do the screens show for `Cc1cc(C(=O)Cn2nnc3ccccc3c2=O)c(C)n1-c1ccccc1F`?
FLuc counter: 0.34µM; Rab9 promoter act: 0.4µM; SMN2 splice enh: 11µM; NPC1 prom act: 0.45µM; ELG1 genotoxic: inconclusive

What do the screens show for `Cc1ccc(-c2noc(CSc3ccccc3)n2)cc1`?
FLuc counter: 2.1µM; Rab9 promoter act: 1.8µM; SMN2 splice enh: inconclusive; NPC1 prom act: 1.8µM; ELG1 genotoxic: 7.3µM

Results for CC(=O)Nc1ccc2nc(-c3ccncc3)[nH]c2c1 ?
FLuc counter: inactive; Rab9 promoter act: inactive; SMN2 splice enh: inactive; NPC1 prom act: inactive; ELG1 genotoxic: inactive

What do the screens show for `COc1ccc(N2CCN(C(=O)COC(=O)CNC(=O)c3ccccc3)CC2)cc1`?
FLuc counter: inactive; Rab9 promoter act: inactive; NPC1 prom act: inactive; ELG1 genotoxic: inactive

How did O=C(c1cnn(C(=O)c2ccccc2)c1)c1ccccc1O do in these assays?
FLuc counter: inactive; Rab9 promoter act: inactive; SMN2 splice enh: inactive; NPC1 prom act: inactive; ELG1 genotoxic: inactive

What do the screens show for `CC(C(=O)Nc1ccc(F)c(Cl)c1)N1Cc2ccccc2C1=O` (configuration not stated)?
FLuc counter: inactive

What do the screens show for `CC1(C)CC(NC(=O)c2cccc(S(=O)(=O)Nc3cccc(Cl)c3)c2)CC(C)(C)N1`?
FLuc counter: inactive; Rab9 promoter act: inactive; NPC1 prom act: inactive; ELG1 genotoxic: inactive

Results for Cc1c(C(=O)Nc2nc(-c3ccc(F)cc3)ns2)oc2ccc(Br)cc12 ?
FLuc counter: inactive; SMN2 splice enh: inactive

Results for Cc1ccc(Nc2nc(N)c3ccccc3n2)cc1Cl ?
FLuc counter: 0.95µM; Rab9 promoter act: 0.63µM; NPC1 prom act: 0.56µM; ELG1 genotoxic: inconclusive

What do the screens show for `COC(=O)Nc1nnc(/C=C/c2ccc(OC)cc2)s1`?
FLuc counter: 6µM; Rab9 promoter act: 3.5µM; SMN2 splice enh: 8.9µM; NPC1 prom act: inconclusive; ELG1 genotoxic: inconclusive

How did O=c1c2ccccc2oc2ccc(NCCCN3CCOCC3)cc12 do in these assays?
FLuc counter: 8.5µM; Rab9 promoter act: 2.8µM; NPC1 prom act: 2.8µM; ELG1 genotoxic: inconclusive

What do the screens show for `COc1cccc(-c2cc(C(=O)NCc3ccco3)no2)c1`?
FLuc counter: 11µM; Rab9 promoter act: 1.8µM; SMN2 splice enh: 11µM; NPC1 prom act: 3.2µM; ELG1 genotoxic: 10µM

How did Nc1ccccc1C(=O)Nc1cccc2ccccc12 do in these assays?
FLuc counter: 19µM; Rab9 promoter act: 2.82µM; NPC1 prom act: 3.16µM; ELG1 genotoxic: inconclusive

What do the screens show for `CC(CN1CCOCC1)OC(=O)COc1ccc(F)cc1` (configuration not stated)?
FLuc counter: inactive; Rab9 promoter act: inactive; SMN2 splice enh: inactive; NPC1 prom act: inactive; ELG1 genotoxic: inactive

What do the screens show for `COc1ccc(NC(=O)Nc2ccc(F)c(Cl)c2)cc1`?
FLuc counter: inconclusive; Rab9 promoter act: 2.82µM; SMN2 splice enh: 14.1µM; NPC1 prom act: 3.55µM; ELG1 genotoxic: inactive

What do the screens show for `CCC(=O)Nc1cc(-c2cc3ccccc3oc2=O)ccc1OC`?
FLuc counter: inactive; Rab9 promoter act: 0.79µM; SMN2 splice enh: 1.1µM; NPC1 prom act: inconclusive; ELG1 genotoxic: inconclusive

What do the screens show for `O=C(Cc1ccccc1F)Nc1nc(-c2cccnc2)cs1`?
FLuc counter: inactive; Rab9 promoter act: inactive; SMN2 splice enh: inactive; NPC1 prom act: inactive; ELG1 genotoxic: inactive

What do the screens show for `CCOC(=O)C1(Cc2cccc(OC)c2)CCCN(C(=O)CCN2CCCO2)C1` (configuration not stated)?
FLuc counter: 15µM; Rab9 promoter act: 3.2µM; NPC1 prom act: 3.5µM; ELG1 genotoxic: 23µM

What do the screens show for `COC(=O)c1ccccc1S(=O)(=O)N1CCC(NC(=O)C(Cc2cccc(OC)c2OC)NC(C)=O)CC1` (configuration not stated)?
FLuc counter: inactive; Rab9 promoter act: inactive; NPC1 prom act: inactive; ELG1 genotoxic: inactive

How did O=C(Nc1cccn(Cc2c(Cl)cccc2Cl)c1=O)C1CC1 do in these assays?
FLuc counter: inactive; Rab9 promoter act: inactive; SMN2 splice enh: inactive; NPC1 prom act: inactive; ELG1 genotoxic: inactive

Results for CC(C)CC(=O)Nc1ccc(-c2nc3ccccc3c(=O)[nH]2)cc1 ?
FLuc counter: 2.4µM; Rab9 promoter act: 0.89µM; SMN2 splice enh: 3.2µM; NPC1 prom act: 1.1µM; ELG1 genotoxic: 6.5µM

How did Fc1cccc(CSc2ccc(-c3ccc4c(c3)OCO4)nn2)c1 do in these assays?
FLuc counter: 11µM; Rab9 promoter act: inactive; SMN2 splice enh: inconclusive; NPC1 prom act: inactive; ELG1 genotoxic: inactive

What do the screens show for `N=c1oc2ccc(Cl)cc2cc1C(=O)NC1CCCCCC1`?
FLuc counter: inconclusive; Rab9 promoter act: inactive; NPC1 prom act: inactive; ELG1 genotoxic: inactive

What do the screens show for `Cn1c(=N)n(CC(=O)c2ccc(Br)s2)c2ccccc21`?
FLuc counter: 8.49µM; Rab9 promoter act: inconclusive; SMN2 splice enh: inconclusive; NPC1 prom act: inactive; ELG1 genotoxic: 2.51µM

How did O=C(Nc1nc(-c2ccc(-c3ccccc3)cc2)cs1)C1CCCO1 (configuration not stated) do in these assays?
FLuc counter: 8.5µM; Rab9 promoter act: inactive; SMN2 splice enh: inactive; NPC1 prom act: inactive; ELG1 genotoxic: inactive

Results for Cc1cc(C(=O)Nc2ccccc2)oc1C ?
FLuc counter: 12µM; Rab9 promoter act: 2.8µM; SMN2 splice enh: 20µM; NPC1 prom act: inconclusive; ELG1 genotoxic: inconclusive

What do the screens show for `CCCCN(C(=O)C1=CC=CN2CCS(=O)(=O)N=C12)c1ccccc1`?
FLuc counter: inactive; Rab9 promoter act: inactive; NPC1 prom act: inactive; ELG1 genotoxic: inactive

What do the screens show for `S=c1[nH]c2cc(-c3ccccc3)ccc2o1`?
FLuc counter: 21µM; Rab9 promoter act: inactive; NPC1 prom act: inactive; ELG1 genotoxic: inactive

Results for O=C(O)C1CCN(C(=O)COc2ccc3c4c(c(=O)oc3c2)CCCC4)CC1 ?
FLuc counter: inactive; Rab9 promoter act: inactive; NPC1 prom act: inactive; ELG1 genotoxic: inactive

What do the screens show for `COC(=O)c1c(C)[nH]c(C(=O)CC#N)c1C`?
FLuc counter: inactive; Rab9 promoter act: inactive; SMN2 splice enh: inconclusive; NPC1 prom act: inactive; ELG1 genotoxic: inactive
